This is a sample that favours compounds with a hit; in the whole collection about 3.5% have one here.
FBW7 act = human FBW7 E3 ligase activation, primary screen. actives 0.13% (n = 650,000). normalized activity (activation), % at 26.1 µM. AlphaScreen FBW7–phospho-cyclin E peptide binding, activator screen; in the data active = normalized activity above about 1.9%;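 also: purified mutant Fbw7 with reduced substrate affinity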
GPR151 activ = activates the human receptor GPR151 | PathHunter beta-arrestin GPR151 cells, luminescence | AID 1508602 | actives 1% (n = 650,000) | activation, % at 11.2 µM | Q8TDV0; in the data active = activation above about 4.9%;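 also: 0% = median of compound wells and 100% = cells with positive control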
Target sequence (Q8TDV0 whole entry, looked up): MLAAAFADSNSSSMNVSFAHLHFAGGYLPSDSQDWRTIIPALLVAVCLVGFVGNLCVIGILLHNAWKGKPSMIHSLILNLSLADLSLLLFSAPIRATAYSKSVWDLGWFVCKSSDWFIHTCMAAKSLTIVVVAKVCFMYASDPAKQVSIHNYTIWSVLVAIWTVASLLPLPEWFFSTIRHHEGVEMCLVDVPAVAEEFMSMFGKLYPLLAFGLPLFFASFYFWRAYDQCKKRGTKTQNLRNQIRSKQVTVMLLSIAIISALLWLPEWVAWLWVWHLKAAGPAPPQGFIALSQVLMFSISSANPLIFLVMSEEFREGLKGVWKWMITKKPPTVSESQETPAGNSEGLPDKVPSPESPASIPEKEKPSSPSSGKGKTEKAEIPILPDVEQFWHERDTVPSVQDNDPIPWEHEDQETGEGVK
TEAD-YAP block = TEAD-YAP interaction inhibition | AID 1259422 | inhibition, % at 9.12 µM | actives 1.4% (n = 640,000) | HEK-TIYL cells, TEAD-Gal4/YAP UAS-luciferase luminescence; in the data active = inhibition above about 32%;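 also: 0% = median of test compound wells and 100% = reference inhibitor wells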
MITF primary = inhibitors of human MITF | O75030 | AlphaScreen MITF homodimerization, bead proximity signal | actives 0.91% (n = 650,000) | inhibition, % at 2.6 µM; in the data active = inhibition above about 50%;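 also: 0% = vehicle wells with protein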
An asterisk follows results filed as active.

For CC(C)OCc1cc(CN2CCCCC2)c(O)c2ncccc12 the results were FBW7 act -1, GPR151 activ -1, TEAD-YAP block 86* and MITF primary 104*.
Cc1ccc(CNC(=O)CC2C(=O)NCCN2Cc2c(F)cccc2Cl)s1 (stereo not drawn) was read as FBW7 act 0, GPR151 activ -1, TEAD-YAP block -5 and MITF primary 10.
Screening COCc1cc(CN2CCCCC2)c(O)c2ncccc12 returned FBW7 act -1, GPR151 activ 1, TEAD-YAP block 76* and MITF primary 98*.
Cc1cc(NC(=O)CCc2ccc(C)o2)no1 was read as FBW7 act 0, GPR151 activ 0, TEAD-YAP block 5 and MITF primary 5.
For O=C(N/N=C/C=C/c1ccccc1)c1ccc(O)cc1 the results were FBW7 act 0, GPR151 activ 3, TEAD-YAP block -35 and MITF primary -4.
Screening COc1ccc(S(=O)(=O)N2CCN(Cc3ccc([N+](=O)[O-])cc3)CC2)cc1 returned FBW7 act 0, GPR151 activ 1, TEAD-YAP block 0 and MITF primary 3.
`CC(C)(C)c1ccc(O)c(/C=N/NC(=O)c2ccc3c(c2)OCCO3)c1` gave FBW7 act 0, GPR151 activ 0, TEAD-YAP block 45* and MITF primary 29.
Screening COc1ccc(/C=C/C2=NN(c3ccccc3)C(c3ccc(OC)cc3OC)C2)c(OC)c1 (stereo not drawn) returned FBW7 act 2.7*, GPR151 activ 1, TEAD-YAP block 2 and MITF primary -55.
For CCOc1ccc(NC(=O)COc2c(C)ccc(C)c2C)cc1 the results were FBW7 act 0, GPR151 activ 1, TEAD-YAP block 41* and MITF primary 4.
For O=C(/C=C/c1ccc(F)cc1)Nc1cc([N+](=O)[O-])ccc1F the results were FBW7 act 0, GPR151 activ 0, TEAD-YAP block 53* and MITF primary 3.
For CN(C)c1ccc(CN(C(=O)c2ccccc2[N+](=O)[O-])C2CCS(=O)(=O)C2)cc1 (stereo not drawn) the results were FBW7 act 0, GPR151 activ -1, TEAD-YAP block -8 and MITF primary 20.
Screening CCN(CC)c1ncnc2sc(C(=O)Nc3ccc(OC)c(Cl)c3)c(C)c12 returned FBW7 act 0, GPR151 activ 2, TEAD-YAP block -13 and MITF primary -4.
For CCN(CC)C(=O)Nc1ccc2nc(-c3ccco3)c(-c3ccco3)nc2c1 the results were FBW7 act -1, GPR151 activ 0, TEAD-YAP block -1 and MITF primary 73*.
Cc1c(NC(=O)CCC(=O)O)cccc1[N+](=O)[O-] was read as FBW7 act 0, GPR151 activ 1, TEAD-YAP block 3 and MITF primary 3.
`Cn1ncc2c1/C(=C/c1ccc(Cl)cc1)CC2` gave FBW7 act 0, GPR151 activ -10, TEAD-YAP block 55* and MITF primary 8.
`CCCc1cc(C(=O)Nc2cccc(O)c2)no1` gave FBW7 act 1, GPR151 activ -5, TEAD-YAP block 74* and MITF primary 7.
`O=S(=O)(NN=C1CCCCC1)c1ccccc1` gave FBW7 act 0, GPR151 activ -2, TEAD-YAP block -5 and MITF primary -5.
`Cc1[nH]n(-c2ccccc2)c(=O)c1/C=N/N/C(=N/c1ccccn1)c1ccccn1` gave FBW7 act -1, GPR151 activ 2, TEAD-YAP block 12 and MITF primary 52*.
Cc1ccc(OCC(O)Cn2c(C3CC(=O)N(c4ccccc4F)C3)nc3ccccc32)cc1C (stereo not drawn) was read as FBW7 act 1, GPR151 activ 0, TEAD-YAP block 32* and MITF primary 16.
`O=C(NCc1ccco1)C1CC12CCN(Cc1nc(-c3ccccc3)cs1)CC2` (stereo not drawn) gave FBW7 act 0, GPR151 activ -1, TEAD-YAP block 56* and MITF primary 0.
`CCOc1ccc(-c2nn3c(COc4ccccc4)nnc3s2)cc1` gave FBW7 act 0, GPR151 activ 0, TEAD-YAP block 5 and MITF primary 4.
For COc1cccc(-c2cc(C(=O)Nc3cc(C)ccc3O)no2)c1 the results were FBW7 act 0, GPR151 activ 1, TEAD-YAP block -11 and MITF primary -4.
`c1ccc(Nc2ccnc(N3CCc4ccccc4C3)n2)cc1` gave FBW7 act 0, GPR151 activ -1, TEAD-YAP block -47 and MITF primary -1.
O=C(CSc1nc2sc3c(c2c(=O)n1-c1ccccc1)CCCC3)c1ccccc1F was read as FBW7 act 0, GPR151 activ 0, TEAD-YAP block 3 and MITF primary 7.
`Cc1cc2cc(CN(CCc3ccccc3)C(=O)N(C)C)c3nnnn3c2cc1C` gave FBW7 act 1, GPR151 activ 1, TEAD-YAP block -2 and MITF primary -2.
COCc1oc2ccc(NS(=O)(=O)c3ccc(C)cc3)cc2c1C(=O)OC was read as FBW7 act 0, GPR151 activ -1, TEAD-YAP block 55* and MITF primary -7.
`COc1cccc(CNC(=O)c2c(-c3ccccc3)c3ccc(-c4cn[nH]c4)nc3n2-c2ccccc2)c1` gave FBW7 act 0, GPR151 activ -1, TEAD-YAP block 28 and MITF primary 13.
`COC(=O)Cc1[nH]nc2c1C1(C(=O)N(Cc3ccccc3)c3ccccc31)C(C#N)=C(N)O2` (stereo not drawn) gave FBW7 act 0, GPR151 activ 0, TEAD-YAP block 7 and MITF primary 10.
COc1cc(Nc2ccnc(NCc3ccc4c(c3)OCO4)n2)cc(OC)c1OC was read as FBW7 act 0, GPR151 activ 1, TEAD-YAP block 35* and MITF primary 2.
`O=C1C(=O)N(Cc2ccc(Br)cc2)c2ccc([N+](=O)[O-])cc21` gave FBW7 act 0, GPR151 activ 0, TEAD-YAP block 33* and MITF primary -14.
`O=C(Cc1ccc2c(c1)OCCO2)Nc1ccc2ccccc2c1` gave FBW7 act 0, GPR151 activ 0, TEAD-YAP block 42* and MITF primary 0.
Cc1ccc(CN2CC(C(=O)Nc3ncc(C)s3)CC2=O)cc1 (stereo not drawn) was read as FBW7 act 0, GPR151 activ -1, TEAD-YAP block 44* and MITF primary -7.
For CC(C)N(C(=O)C[n+]1cccc(/C=N/O)c1)C(C)C the results were FBW7 act 0, GPR151 activ 1, TEAD-YAP block -5 and MITF primary 6.
`CN(C)CCOc1cccc(CN[C@H]2C[C@H]3C(=O)N[C@@H](Cc4c[nH]c5ccccc45)C(=O)N3C2)c1` gave FBW7 act 0, GPR151 activ -1, TEAD-YAP block -2 and MITF primary -5.
C=CCc1cc(C)ccc1OCC(O)Cn1c(C)nc2ccccc21 (stereo not drawn) was read as FBW7 act 0, GPR151 activ 0, TEAD-YAP block 47* and MITF primary 10.

Screening data as filed in PubChem BioAssay.
